# Results published in paper PMC4151992.
# Target: Eukaryotic translation initiation factor 3 subunit I (UniProt P40217)
# Assay: cross-link between two proteins; cross-linking mass spectrometry
# Chain of Eukaryotic translation initiation factor 3 subunit A, P38249 (P38249 whole entry): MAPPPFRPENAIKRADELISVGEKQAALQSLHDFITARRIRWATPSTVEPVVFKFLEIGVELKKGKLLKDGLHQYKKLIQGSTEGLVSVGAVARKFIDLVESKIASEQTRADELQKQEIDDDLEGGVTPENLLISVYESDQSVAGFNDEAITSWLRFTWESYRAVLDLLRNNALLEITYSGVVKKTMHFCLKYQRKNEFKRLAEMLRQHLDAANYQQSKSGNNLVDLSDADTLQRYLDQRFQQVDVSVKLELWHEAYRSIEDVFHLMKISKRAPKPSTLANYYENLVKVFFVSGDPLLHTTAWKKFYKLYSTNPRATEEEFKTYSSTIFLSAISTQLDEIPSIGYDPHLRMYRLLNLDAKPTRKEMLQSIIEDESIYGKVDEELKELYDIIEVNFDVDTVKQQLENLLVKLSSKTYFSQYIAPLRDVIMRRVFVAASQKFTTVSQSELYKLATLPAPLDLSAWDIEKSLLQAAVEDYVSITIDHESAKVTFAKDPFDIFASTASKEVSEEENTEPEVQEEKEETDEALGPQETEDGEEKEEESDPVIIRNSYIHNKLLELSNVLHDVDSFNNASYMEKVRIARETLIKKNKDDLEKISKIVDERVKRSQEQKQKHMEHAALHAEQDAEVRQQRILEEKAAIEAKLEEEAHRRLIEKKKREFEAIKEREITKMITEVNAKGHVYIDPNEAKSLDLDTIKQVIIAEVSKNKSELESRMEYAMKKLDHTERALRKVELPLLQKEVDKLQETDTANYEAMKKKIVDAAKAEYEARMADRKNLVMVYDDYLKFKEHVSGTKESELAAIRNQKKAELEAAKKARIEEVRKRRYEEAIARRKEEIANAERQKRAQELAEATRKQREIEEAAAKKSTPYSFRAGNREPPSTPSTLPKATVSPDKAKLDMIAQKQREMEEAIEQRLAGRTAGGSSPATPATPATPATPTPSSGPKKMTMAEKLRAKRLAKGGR
# Chain of Eukaryotic translation initiation factor 3 subunit I (P40217 whole entry): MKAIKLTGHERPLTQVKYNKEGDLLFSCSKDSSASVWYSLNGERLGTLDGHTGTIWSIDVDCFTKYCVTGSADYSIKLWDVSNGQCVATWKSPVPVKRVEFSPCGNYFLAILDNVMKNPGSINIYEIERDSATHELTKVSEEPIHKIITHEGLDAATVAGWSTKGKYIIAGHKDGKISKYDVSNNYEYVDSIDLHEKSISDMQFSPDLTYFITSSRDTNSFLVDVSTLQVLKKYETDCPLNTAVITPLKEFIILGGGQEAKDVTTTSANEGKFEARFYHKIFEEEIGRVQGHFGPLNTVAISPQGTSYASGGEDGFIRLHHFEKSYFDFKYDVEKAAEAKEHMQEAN
substance,measurement,value
"Eukaryotic translation initiation factor 3 subunit A, P38249",listed as a hit,yes
